# According to PubChem BioAssay AID431 (Sanford-Burnham Center for Chemical Genomics, 2006):
# About 1,100 (1.7%) of roughly 63,000 compounds were called active. The list comes from a sample in which actives are over-represented; it also holds similar structures and randomly drawn compounds. Entries with a potency or affinity are not part of this list. A number with no mark means an inactive call.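 Rule for the calls: active = compounds whose percent cytotoxicity in the single-dose primary screen, scaled between solvent and toxic-drug controls, exceeds 50; inactive = the rest.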
# Experiment: cytotoxicity in KRAS-transformed pancreatic duct cells, primary screen, cell-based, fluorescence, HTS (AID 431);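 note: 0% = DMSO solvent wells and 100% = doxorubicin-treated wells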
# Conditions: HPDE-C7K KRASV12 cells, Alamar Blue viability, 48 h; at 10 µM; hits give high values
row,SMILES,cytotoxicity
1,N#CC(C(=O)NC1CCCCC1)c1nc2ccccc2nc1N1CCCCC1 (stereo unspecified),-0.2%
2,Cc1cc(=O)n2[nH]c(C)c(-c3ccccc3)c2n1,-7%
3,CCOC(=O)N1CCC(NC(=O)c2csc3c2CCCC3)CC1,-1.5%
4,COc1ccc(CNC(=O)c2cc(-n3cnnc3)ccc2Cl)cc1,-0.7%
5,Cc1ccc(S(=O)(=O)/C(C#N)=C/c2c(N3CCN(C)CC3)nc3ccccn3c2=O)cc1,-0.5%
6,COc1ccc(CCN(Cc2cc3cc4c(cc3[nH]c2=O)OCO4)C(C)=O)cc1OC,-1.5%
7,C=C(C)COc1ccc(-c2[nH]ncc2Oc2ccccc2OCC)c(O)c1,78.4% (active)
8,Cc1cc(N2CCN(C(=O)c3ccco3)CC2)n2nc(C)c(-c3ccccc3)c2n1,13.2%
9,Cc1ccc(C2C3=C(CC(C)(C)CC3=O)Nc3n[nH]c(C)c32)cc1 (stereo unspecified),-5.7%
10,CCC(c1nnnn1Cc1ccco1)N(CCc1ccccc1)Cc1cc2ccc(OC)cc2[nH]c1=O (stereo unspecified),50.4% (active)
11,O=C1SC(SCc2ccccc2)=N/C1=C\c1ccco1,42.6%
12,C=CCn1c(O)c(C2=c3ccccc3=NC2=O)sc1=Nc1ccc(O)cc1,117% (active)
13,COCCCNC(=O)CS(=O)(=O)Cc1nc(-c2cccc(OC)c2)oc1C,-6.5%
14,COC(=O)CCC(=O)Oc1ccc(OC(=O)CCC(=O)OC)cc1,18.3%
15,CCc1c(C)nc2cc(-c3ccc(OC)c(OC)c3)nn2c1N1CCCC1,19.1%
16,CCOC(=O)c1ccc(N2C(=O)CC(NC3CCN(C(=O)c4ccc(F)cc4)CC3)C2=O)cc1 (stereo unspecified),-19.3%
17,COc1ccc(-c2oc3ncn4nc(Cc5ccccc5)nc4c3c2-c2ccc(OC)cc2)cc1,57% (active)
18,Clc1ccccc1Cn1nnc2c(Nc3ccccc3)ncnc21,-4.9%
19,COc1ccc(OC)c(Nc2nc(-c3sc(C)nc3C)cs2)c1,26.2%

row,SMILES,cytotoxicity
1,O=C(CN1CCOCC1)NCc1ccccc1,-11.4%
2,CCOC(=O)C1CCCN(c2nc3ccccc3nc2C(C#N)C(=O)OCCOC)C1 (stereo unspecified),53.1% (active)
3,CN(C)c1nc(SCCOC(=O)Nc2ccccc2)nc(N(C)C)n1,16.1%
4,Cc1c(NCc2nc3ccccc3[nH]2)c(=O)n(-c2ccccc2)n1C,-7.6%
5,Cn1c(C(=O)OCC(=O)NCc2cccs2)cc2sccc21,-3.4%
6,COC(=O)c1cn(CC(=O)N2CCCCCC2)c2ccccc12,3.6%
7,COc1ccc(S(=O)(=O)Cc2ccc(C(=O)N3CCN(c4cccc(C)c4C)CC3)o2)cc1,48.2%
8,Cc1ccc(SC(C)C(=O)NCC(C)C)cc1 (stereo unspecified),0%
9,Cc1ccc(C(=O)NCc2ccco2)cc1S(=O)(=O)N1CCCCC1,-20.4%
10,O=C(CCCn1c(=S)[nH]c2cc3c(cc2c1=O)OCO3)N1CCN(c2ccccc2)CC1,-7.8%
11,COc1ccccc1Cn1c2nc3ccccc3nc2c2c(=O)n(CC(C)C)cnc21,5%
12,O=C(Nc1ccccc1C(=O)N1CCCC1)c1cccc(S(=O)(=O)N2CCCCCC2)c1,-4.2%
13,COc1ccc2nc3oc(C(=O)N4CCN(c5cccc(Cl)c5)CC4)cc3cc2c1,25.9%
14,CC(=O)c1c(C)[nH]c(C)c1C(C)=O,-3.5%
15,COc1cccc(C2=CC(c3cccc(OC)c3OC)n3nnnc3N2)c1 (stereo unspecified),58.1% (active)
16,CCC(C)(C(=O)NC1CCCCC1)N(CC1CCCO1)C(=O)c1ccccn1 (stereo unspecified),-5.6%
17,COc1cc2nc(-c3ccccc3)nc(N3CCCC3)c2cc1OC,27.3%
18,OCC(CO)(CO)N=Cc1c(O)ccc2ccccc12,68% (active)
19,CSc1nc(N)nc(SCC(=O)C23CC4CC(CC(C4)C2)C3)c1C#N,76.6% (active)

row,SMILES,cytotoxicity
1,COc1ccc(C2C(C(=O)Nc3ccccc3OC)=C(C)Nc3ncnn32)cc1 (stereo unspecified),-6.4%
2,CC1CCc2c(sc3ncnc(SCC(=O)N4CCN(C(=O)c5ccco5)CC4)c23)C1 (stereo unspecified),2.5%
3,CCCOC(=O)CSC1=C(C#N)C(c2ccc3c(c2)OCO3)CC(=O)N1 (stereo unspecified),61.7% (active)
4,CCSc1sccc1C1C(C#N)=C(N)N(c2cccnc2)C2=C1C(=O)CC(C)(C)C2 (stereo unspecified),30.9%
5,COCCOC(=O)C1=C(C)NC(SCC(=O)NC(C)(C)C)=C(C#N)C1c1ccco1 (stereo unspecified),2.3%
6,Cc1cc(-c2[nH]nc3c2C(c2ccsc2)C(C#N)=C(N)O3)c(C)s1 (stereo unspecified),-9.2%
7,CCc1nc(SCc2ccccn2)c2c(=O)n(C)c(=O)n(C)c2n1,-2.5%
8,CCOC(=O)c1c(-c2ccsc2)csc1N,-5.8%
9,COc1ccc(N2CCN(CC(=O)Nc3nc4c(s3)CC(C)CC4)CC2)cc1 (stereo unspecified),32.4%
10,CCc1noc(C)c1C(=O)Nc1sc(C(=O)N(C)C)c(C)c1C(=O)OC,2.3%
11,O=C(CN1C(=O)c2ccccc2S1(=O)=O)NC1CCCCCC1,1.2%
12,CCOc1ncccc1C(=O)OCC(=O)c1ccc[nH]1,2.7%
13,Cc1ccc(C2C(C#N)=C(N)Oc3nc(-c4ccccc4)[nH]c32)o1 (stereo unspecified),0.6%
14,COc1cc(C(=O)NCc2ccc(-c3nc4ccccc4o3)cc2)cc(OC)c1OC,2.5%
15,CCSc1nnc(-c2ccc(S(=O)(=O)N3CCOCC3)cc2)n1CC1CCCO1 (stereo unspecified),14%
16,COc1ccc(C2=[N+]([O-])C(C)(C)N(O)C2(C)C)cc1,-22%
17,COc1cc(NS(=O)(=O)c2ccc(NC(=O)C3CCCO3)cc2)nc(OC)n1 (stereo unspecified),-15.8%
18,Cc1cccc(CN2CCN(c3ccccn3)CC2)c1,-9.1%
